Screening results: PubChem BioAssay, National Center for Advancing Translational Sciences (NCATS)
VP16 counter: VP16 counterscreen qHTS for inhibitors of ROR gamma transcriptional activity; Drosophila S2 Gal4-VP16 UAS-luciferase, luminescence, 20 h; hit rate 3.5% among 310,000; Potency, µM (doses to about 53.6 µM), for inactives: at the top dose activity, negative = inhibition, usual class: inhibitors; AID 2546, 2010;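 also: Gal4-VP16 expression switched on by copper sulfate through the metallothionein promoter; potency is read from the fitted curve at half-maximal effect; nearly all actives have a fitted effect of over 50% in size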
Coupling enz: qHTS Assay for Inhibitors of Fructose-1,6-bisphosphate Aldolase from Giardia Lamblia: Coupling assay counterscreen; coupling enzyme system counterscreen, AmpLite Red fluorescence; activity change, negative = inhibition, % at 58.2 µM, hits read low; hit rate 0.67% among 290,000; in the data active = activity change below about -30%
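Counterscreen lacking aldolase: glyceraldehyde-3-phosphate coupling-enzyme reagent preincubated 10 min at RT with compound (at 57.5 uM final), then substrate/coupling system with AmpLite Red added; fluorescence read at 525/598 nm after 20 min RT.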
rTrxR1 inhibitor: qHTS Assay for Inhibitors of Mammalian Selenoprotein Thioredoxin Reductase 1 (TrxR1): qHTS. Potency, µM (titrated, usually from 114 µM), for inactives: at the top dose activity change, negative = inhibition, usual class: inhibitors. Thioredoxin reductase 1, cytoplasmic (Rattus norvegicus), O89049. hit rate 1% among 390,000. AID 588453, 2011. recombinant rTrxR1, NADPH fluorescence consumption, selenite substrate; also: potency is read from the fitted curve at half-maximal effect; nearly all actives have a fitted effect of over 65% in size
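Rat TrxR1 (90 nM in the dispensed reagent) was pre-reduced with 400 uM NADPH for 5 min at room temperature, then incubated with compound for 15 min. After 400 uM selenite was added, NADPH fluorescence (Ex 340/Em 450 nm) was followed for 8 min.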
TrxR1 substrate: qHTS Assay for Substrates of Mammalian Selenoprotein Thioredoxin Reductase 1 (TrxR1): qHTS. Thioredoxin reductase 1, cytoplasmic (Rattus norvegicus), O89049. purified TrxR1 substrate turnover, NADPH consumption readout. Potency, µM (titrated, usually from 114 µM), for the others: at the top dose activity change, negative = substrate turnover. hit rate 0.01% among 390,000. AID 588456, 2011; also: potency is read from the fitted curve at half-maximal effect; nearly all actives have a fitted effect of over 50% in size
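Rat TrxR1, dispensed at 90 nM, was prereduced with 400 uM NADPH (final) for 5 min at ~22 deg C, then incubated with compound 15 min before 400 uM selenite. A first-read NADPH fluorescence drop versus no-compound background flagged substrates.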
RORgamma inh: qHTS for inhibitors of ROR gamma transcriptional activity. Drosophila S2 Gal4-RORgamma UAS-luciferase reporter, 20 h. Nuclear receptor ROR-gamma (Mus musculus), P51450. AID 2551, 2010. Potency, µM (doses to about 53.6 µM), without a hit: at the highest dose activity change, negative = inhibition, usual class: inhibitors. hit rate 5.4% among 310,000; also: potency is read from the fitted curve at half-maximal effect; nearly all actives have a fitted effect of over 60% in size
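Luciferase reporter read in Schneider cells carrying Gal4-RORγ (mouse) and UAS-Photinus luciferase; cells given compound 1 h before 700 uM copper sulfate induction, then incubated 20 h at ambient temperature.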
GALK inh: qHTS Assay for Inhibitors of Human Galactokinase (GALK) | Purified GALK, Kinase-Glo residual ATP luminescence | Potency, µM (highest dose often 57.5 µM), for inactives: top-dose activity change, negative = inhibition, actives largely listed as inhibitors | hit rate 0.007% among 270,000 | AID 1868, 2009; also: potency is read from the fitted curve at half-maximal effect
Target sequence (P51570 whole entry, looked up): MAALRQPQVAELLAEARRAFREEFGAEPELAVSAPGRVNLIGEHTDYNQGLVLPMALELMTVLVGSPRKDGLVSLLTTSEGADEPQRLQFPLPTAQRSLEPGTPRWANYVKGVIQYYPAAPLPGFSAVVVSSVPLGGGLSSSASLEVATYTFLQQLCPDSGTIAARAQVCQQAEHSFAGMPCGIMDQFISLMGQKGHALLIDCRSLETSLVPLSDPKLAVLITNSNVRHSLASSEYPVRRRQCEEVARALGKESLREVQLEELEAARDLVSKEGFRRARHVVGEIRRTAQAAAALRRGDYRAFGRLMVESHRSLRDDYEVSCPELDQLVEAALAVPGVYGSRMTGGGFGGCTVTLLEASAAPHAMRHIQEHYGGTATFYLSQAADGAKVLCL
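The enzyme phosphorylates galactose (100 uM) using ATP (35 uM); inhibition is detected as higher residual ATP, quantified by bioluminescence after 1 h reaction at room temperature, pH 8.0.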
Active calls of the source: *; ? = inconclusive; nt = not tested or not shown; ! = not active in a repeat; [ ] = another dose, or the depositor's remark. Rows were chosen to be rich in hits. Some 5.9% of all compounds tested hit in one or more screens of this group. Unless noted, calls follow the shape of the dose curve; as a rule, active = well fitted curve in the direction sought with a large enough effect; inconclusive = small, poorly fitted or top-dose-only effect, or another doubt; inactive = no such curve, though single readings can be large; an effect the other way counts as inactive or inconclusive. % is scaled to controls: 0 for no effect and ±100 for the full control effect.

SMILES | VP16 counter | Coupling enz | rTrxR1 inhibitor | TrxR1 substrate | RORgamma inh | GALK inh
COc1ccc(C(=O)Nc2ccc(Cl)c(S(=O)(=O)Nc3ccccc3OC)c2)cc1 | ? | -2 | 1% | 2% | 6% | 0%
CCC1(C)Cc2ccccc2C(=S)N1 (stereo unspecified) | ? | -3 | 5% | -6% | 8.9µM* | -2%
COc1ccc(NC(=S)NCCC(c2ccccc2)c2ccccc2)c(OC)c1 | 3.2µM* | -3 | 8% | -1% | 4µM* | 2%
COc1ccc(-c2nc(CSCC(=O)NCCCN3CCCC3=O)c(C)o2)cc1 | 11µM* | 1 | 1% | 14% | -24% | -1%
O=C(CCN1CCOCC1)N/N=C/c1cc(Br)cc(Br)c1O | 5µM* | 1 | 5%[57.1 µM] | 8% | 1.4µM* | 0%
Cn1c(/C(C#N)=C(\O)c2ccc(Cl)s2)nc2ccccc21 | 4.5µM* | -9 | 17% | 1% | 2µM* | 9%
COC(=O)C1=C(C)N(Cc2ccccc2)C(=S)N[C@H]1c1ccccc1 | 16µM* | 1 | -1% | 1% | 3.2µM* | nt
Cc1ccc(N2C(=O)CC(Sc3cccs3)C2=O)cc1 (stereo unspecified) | 7.9µM* | 2 | 79µM* | -6% | 11µM* | nt
COC(=O)c1ccccc1NC(=O)c1noc2c1CSc1ccccc1-2 | nt | nt | 14µM* | -4% | nt | nt
N#Cc1cc([N+](=O)[O-])c(-n2nnc3ccccc32)c([N+](=O)[O-])c1 | 3% | 1 | 16µM* | -2% | -17% | -2%
CC1CN(Cc2ccccc2)c2nc3c(c(=O)n(CC(=O)O)c(=O)n3C)n2C1 (stereo unspecified) | -4% | 2 | 20% | 1% | -2% | 4%
CC(C)N(C(=S)NCc1ccccc1)c1ccccc1 | ? | 2 | 14%[57.1 µM] | -5% | 7.9µM* | 4%
CC(C)n1nc(C(=O)Oc2ccc(Cl)cc2)c2ccccc2c1=O | 1% | 1 | -10% | -8% | -21% | 1%
COc1ccc(-c2cc(C(=O)Nc3ccc(C)c(C)c3)no2)cc1 | -9% | 0 | 59% | 44% | 22% | nt
Cc1ccc(C(=O)Nc2nccs2)cc1S(=O)(=O)N1CCCCC1 | ? | 0 | 0%[57.1 µM] | 5%[57.1 µM] | 14µM* | -1%
CCN(c1ccccc1)S(=O)(=O)c1ccc(F)c(C(=O)Nc2ccc(C)cc2)c1 | nt | nt | 14%[57.1 µM] | 0%[57.1 µM] | nt | nt
CN(C(=O)/C=C/c1ccc(F)cc1)C1CCCCC1 | nt | nt | 20%[57.1 µM] | 3% | nt | nt
N#Cc1ncc(-c2ccc3c(c2)OCCOCCOCCOCCO3)nc1C#N | ? | 0 | -13% | -3% | 13µM* | -7%
Cc1ccc(NC(=S)NNC(=O)c2ccccc2OC(F)F)cc1 | -14% | 7 | -10% | 8% | ? | 3%
c1ccc(Oc2ncnc3ccccc23)cc1 | nt | nt | -3%[2.29 µM] | -4%[2.29 µM] | nt | nt
CN(C)CCc1cc2c(c3c1ccc1ccccc13)OCO2 | ? | -36*! | 24% | 20% | ? | -6%
CC(=O)c1cccc(NC(=O)CN2C(=O)c3ccccc3Sc3ncccc32)c1 | nt | nt | 16% | -1% | nt | nt
O=C(O)C1CCN(C(=O)c2cccc3ccccc23)CC1 | -1% | 0 | -7% | -3% | -11% | -2%
COc1ccc(Cn2c(=S)[nH]c3ccsc3c2=O)cc1 | 2.2µM* | 5 | -17%[57.1 µM] | -20%[57.1 µM] | 1.4µM* | 1%
CC1=C(CC(=O)c2ccc(Cl)cc2)C(=O)c2ccccc2C1=O | 0% | -40* | ? | -9% | -25% | -3%
SMILES | VP16 counter | Coupling enz | rTrxR1 inhibitor | TrxR1 substrate | RORgamma inh | GALK inh
COc1ccccc1NC(=O)CSc1nnc(CNC(=O)c2cccs2)o1 | -6% | nt | 28% | 9% | -6% | -1%
Cc1ccc(OCCCCn2ccnc2)c(Cl)c1 | ? | 1 | 2% | -3% | 11µM* | -3%
COc1cc(OC)cc(C(=O)Oc2ccc(/C=N/Nc3nc4ccccc4s3)cc2OC)c1 | -23% | -3 | ? | -6% | 10µM* | 1%
Cc1ccc(CN(C)C(=O)C2CCC(=O)N(CCc3ccccc3)C2)o1 (stereo unspecified) | ? | 0 | 40µM* | 9% | 22% | nt
COc1ccc(CC(=O)Oc2ccccc2C)cc1S(=O)(=O)N1CCOCC1 | nt | nt | -7% | -8% | nt | nt
C[C@H](NC(=O)c1nc[nH]c1C(=O)N1CCc2ccccc2C1)C(=O)OC(C)(C)C | ? | -7 | 7% | 6% | ? | -1%
CCc1cccc(C)c1NC(=O)CCn1c(=O)c2cccn2c2ccccc21 | nt | nt | 10% | -2% | nt | nt
Brc1cc2c(cc1/C=N/Nc1nc3ccccc3s1)OCO2 | ? | -2 | 1% | -1% | 4.5µM* | 0%
COc1ccc(OC)c2[nH]c(=O)c(CCNC(=O)c3cc4ccccc4o3)cc12 | -8% | -8 | -5% | -1% | -14% | 0%
CCCCN(CC)Cc1ccc(CNC(=O)Nc2ccc(F)cc2)o1 | -1% | 2 | 2% | -2% | -5% | 1%
CC1=CC2=NCC(O)CN2C=C1 (stereo unspecified) | 5% | 1 | 19%[57.1 µM] | 38%[57.1 µM] | -26% | 0%
Nc1nonc1C(=O)NCCNCc1cc(Br)ccc1OCc1ccccc1F | 4µM* | 0 | 14% | 2% | ? | 0%
COc1ccccc1/C=N/NC(=O)C(=O)Nc1ccccc1OC(F)(F)C(F)F | 1% | 0 | -1% | -2% | -5% | -1%
Cc1ccc2cc(C#N)c(N3CCCN(S(=O)(=O)c4ccccc4)CC3)nc2c1C | nt | nt | -6% | 2% | nt | nt
COc1cc2c(cc1OC)CN(c1ccc3ccccc3n1)CC2 | ? | 0 | 17% | 18% | ? | 9%
Cc1ccccc1N=Cc1cccc(O)c1O | -6% | -26 | 71µM* | ? | -30% | nt
S=C(Nc1cccc(Cl)c1)Nc1ccccc1Oc1ccccc1 | ? | 1 | -15% | -1% | 10µM* | -6%
Cc1cccc(Nc2c3c(nc4ncnn24)CCC3)c1 | -1% | 2 | -7% | -8% | ? | 5%
COc1cc2[nH]c(=S)n(CC3CCCO3)c(=O)c2cc1OC (stereo unspecified) | ? | 2 | -9%[57.1 µM] | 4%[57.1 µM] | ? | 0%
O=C(Oc1c(Cl)cc(Cl)c2cccnc12)c1ccco1 | ? | -10 | 2% | -7% | 0.28µM* | -1%
O=C(c1ccccc1)c1cc(Cl)ccc1N1C(=O)C=CC1=O | 16µM* | -1 | 0.79µM* | 7% | ? | 9%
O=C(O)c1ccc(-c2sc(Nc3ccccc3)n[n+]2-c2ccc(F)cc2)cc1 | 4% | 6 | -12% | -2% | -9% | nt
O=C(NC(=S)Nc1ccccc1Br)C1CC1 | nt | nt | ? | -1% | nt | nt
CCC(C)C(NC(=O)OCc1ccccc1)C(=O)OCN1C(=O)c2ccccc2C1=O (stereo unspecified) | 2% | nt | -4% | -9% | -3% | -4%
CN1CCN(C(=S)c2cn(CCOc3ccccc3F)c3ccccc23)CC1 | -8% | -1 | 8%[57.1 µM] | -7% | 14µM* | -1%
